The values that follow come from publication PMC7862700, “An all-to-all approach to the identification of sequence-specific readers for epigenetic DNA modifications on cytosine”.

Holding throughout (assay): DAPPL (digital affinity profiling via proximity ligation, sequencing); 10 mM Tris-HCl pH 7.5, 50 mM NaCl, 1 mM DTT, 4% glycerol, room temperature, 30 min; GST-TFs on glutathione beads, 16-mer random dsDNA library, 0.1% formaldehyde crosslink after washing; high values mean tight binding
One experiment deals with T1, FEV (Homo sapiens, UniProt Q99581 1-238).
T1 sequence: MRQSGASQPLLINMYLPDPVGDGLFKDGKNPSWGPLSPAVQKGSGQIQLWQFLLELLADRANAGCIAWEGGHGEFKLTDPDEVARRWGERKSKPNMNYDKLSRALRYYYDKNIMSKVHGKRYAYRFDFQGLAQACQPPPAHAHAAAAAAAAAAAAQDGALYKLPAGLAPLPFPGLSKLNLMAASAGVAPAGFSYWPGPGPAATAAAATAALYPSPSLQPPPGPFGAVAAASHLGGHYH
The following applies: protein: recombinant; tags: N-terminal GST; dsDNA, one strand shown. The procedure, abridged:
(§1)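 Each value of binding signal is a hexamer's read frequency for a factor divided by the same hexamer's frequency in the tag-only sample. Barcoded, bead-captured GST fusions of human transcription factors made in yeast were pooled with that sample and incubated with 200 nmole of a random double-stranded 16-mer DNA library in Tris/NaCl/DTT/glycerol buffer at room temperature for 30 min. Washing, 0.1% formaldehyde crosslinking, proximity ligation, PCR and Illumina NextSeq500 sequencing followed.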

The next experiment concerns the target ETV5 (Homo sapiens, UniProt P41161 1-510). The following applies: protein: recombinant; tags: N-terminal GST; dsDNA, one strand shown. The procedure, abridged: as §1
The target in the next experiment is HSF1 (Homo sapiens, UniProt Q00613 1-529). The note with it: protein: recombinant; tags: N-terminal GST; chain copies: 3; dsDNA, one strand shown. The procedure, abridged:
as §1

A further experiment has as its target T2, SPIC (Homo sapiens, UniProt Q8N5J4 1-248).
T2 sequence: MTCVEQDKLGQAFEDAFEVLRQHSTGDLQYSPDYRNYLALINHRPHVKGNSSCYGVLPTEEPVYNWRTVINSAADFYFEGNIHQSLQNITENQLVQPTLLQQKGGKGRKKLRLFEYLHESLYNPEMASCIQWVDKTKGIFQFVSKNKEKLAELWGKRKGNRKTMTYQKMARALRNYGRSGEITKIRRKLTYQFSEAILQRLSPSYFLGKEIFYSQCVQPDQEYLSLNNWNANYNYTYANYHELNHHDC
The following applies: protein: recombinant; tags: N-terminal GST; dsDNA, one strand shown. The procedure, abridged:
as §1

A further experiment addresses ELF4 (Homo sapiens, UniProt Q99607 1-663). The note with it: protein: recombinant; tags: N-terminal GST; dsDNA, one strand shown. An outline of the steps:
as §1

A further experiment has as its target T3, ELK4 (Homo sapiens, UniProt P28324-2 1-405).
T3 sequence: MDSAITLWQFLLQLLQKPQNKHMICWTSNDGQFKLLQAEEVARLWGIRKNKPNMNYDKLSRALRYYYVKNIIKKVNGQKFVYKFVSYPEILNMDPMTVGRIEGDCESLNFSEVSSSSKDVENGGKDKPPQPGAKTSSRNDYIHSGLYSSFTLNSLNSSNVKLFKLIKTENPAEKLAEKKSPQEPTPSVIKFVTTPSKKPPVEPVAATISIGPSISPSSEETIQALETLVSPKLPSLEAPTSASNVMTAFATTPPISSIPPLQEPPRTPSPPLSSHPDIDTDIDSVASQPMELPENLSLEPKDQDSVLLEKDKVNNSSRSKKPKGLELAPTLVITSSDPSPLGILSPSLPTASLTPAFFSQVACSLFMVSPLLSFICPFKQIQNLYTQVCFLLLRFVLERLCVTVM
The following applies: protein: recombinant; tags: N-terminal GST; dsDNA, one strand shown. An outline of the steps: as §1

A further experiment has as its target T4, ETV2 (Homo sapiens, UniProt O00321 1-342).
T4 sequence: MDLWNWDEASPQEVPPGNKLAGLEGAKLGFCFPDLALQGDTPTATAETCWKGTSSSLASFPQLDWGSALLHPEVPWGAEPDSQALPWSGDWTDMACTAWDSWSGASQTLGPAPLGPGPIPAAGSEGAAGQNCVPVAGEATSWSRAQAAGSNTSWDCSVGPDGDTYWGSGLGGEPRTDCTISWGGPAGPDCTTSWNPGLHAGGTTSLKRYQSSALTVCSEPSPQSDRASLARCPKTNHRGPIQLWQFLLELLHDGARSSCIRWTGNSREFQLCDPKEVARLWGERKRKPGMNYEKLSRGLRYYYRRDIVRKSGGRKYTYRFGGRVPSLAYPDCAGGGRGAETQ
The following applies: protein: recombinant; tags: N-terminal GST; dsDNA, one strand shown. An outline of the steps: as §1

The target of a further experiment is T5, ELF3 (Homo sapiens, UniProt P78545 1-371).
T5 sequence: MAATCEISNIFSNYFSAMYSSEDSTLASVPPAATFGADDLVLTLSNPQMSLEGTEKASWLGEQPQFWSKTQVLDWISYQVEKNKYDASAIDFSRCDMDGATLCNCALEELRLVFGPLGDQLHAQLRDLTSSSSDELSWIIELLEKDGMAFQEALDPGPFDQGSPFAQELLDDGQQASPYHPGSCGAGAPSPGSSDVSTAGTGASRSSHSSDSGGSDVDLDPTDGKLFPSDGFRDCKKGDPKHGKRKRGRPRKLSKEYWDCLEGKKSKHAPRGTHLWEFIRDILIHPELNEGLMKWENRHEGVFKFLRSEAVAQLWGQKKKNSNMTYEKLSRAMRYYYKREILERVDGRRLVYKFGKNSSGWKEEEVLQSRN
The note with it: protein: recombinant; tags: N-terminal GST; dsDNA, one strand shown. An outline of the steps: as §1

Another experiment deals with CRX (Homo sapiens, UniProt O43186 1-299). The following applies: protein: recombinant; tags: N-terminal GST; dsDNA, one strand shown. An outline of the steps:
as §1

For another experiment, the target named is ETV1 (Homo sapiens, UniProt P50549 1-477). The note with it: protein: recombinant; tags: N-terminal GST; dsDNA, one strand shown. The procedure, abridged:
as §1

The target in the next experiment is T6, ERF (Homo sapiens, UniProt P50548 1-548).
T6 sequence: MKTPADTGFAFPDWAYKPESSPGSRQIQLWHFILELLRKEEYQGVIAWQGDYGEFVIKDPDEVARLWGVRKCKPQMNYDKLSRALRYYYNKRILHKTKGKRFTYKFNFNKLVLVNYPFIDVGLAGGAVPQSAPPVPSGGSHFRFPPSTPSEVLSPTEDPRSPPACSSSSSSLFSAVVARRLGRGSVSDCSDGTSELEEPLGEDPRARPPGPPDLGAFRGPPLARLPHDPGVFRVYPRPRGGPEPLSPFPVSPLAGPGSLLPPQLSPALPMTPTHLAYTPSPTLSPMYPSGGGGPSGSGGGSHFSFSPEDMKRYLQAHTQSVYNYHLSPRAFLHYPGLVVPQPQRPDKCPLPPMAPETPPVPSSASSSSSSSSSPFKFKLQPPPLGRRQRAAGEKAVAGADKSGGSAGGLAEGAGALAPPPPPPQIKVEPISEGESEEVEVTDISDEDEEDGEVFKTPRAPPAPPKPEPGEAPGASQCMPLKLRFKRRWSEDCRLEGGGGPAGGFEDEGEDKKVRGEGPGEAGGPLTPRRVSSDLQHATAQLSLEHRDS
The following applies: protein: recombinant; tags: N-terminal GST; dsDNA, one strand shown. The procedure, abridged: as §1

The target of another experiment is T7, ETV3L (Homo sapiens, UniProt Q6ZN32 1-361).
T7 sequence: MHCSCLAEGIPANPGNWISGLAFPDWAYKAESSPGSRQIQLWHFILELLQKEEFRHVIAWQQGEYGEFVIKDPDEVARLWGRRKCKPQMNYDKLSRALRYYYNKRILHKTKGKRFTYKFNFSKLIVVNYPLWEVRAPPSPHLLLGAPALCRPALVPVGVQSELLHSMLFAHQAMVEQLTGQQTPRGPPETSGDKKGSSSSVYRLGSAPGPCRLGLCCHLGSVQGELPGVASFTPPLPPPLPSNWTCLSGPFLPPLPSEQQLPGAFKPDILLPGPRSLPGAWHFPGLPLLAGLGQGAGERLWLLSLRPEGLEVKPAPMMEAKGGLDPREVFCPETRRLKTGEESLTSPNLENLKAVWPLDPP
The following applies: protein: recombinant; tags: N-terminal GST; dsDNA, one strand shown. An outline of the steps:
as §1

A further experiment concerns the target T8, ETS2 (Homo sapiens, UniProt P15036 1-469).
T8 sequence: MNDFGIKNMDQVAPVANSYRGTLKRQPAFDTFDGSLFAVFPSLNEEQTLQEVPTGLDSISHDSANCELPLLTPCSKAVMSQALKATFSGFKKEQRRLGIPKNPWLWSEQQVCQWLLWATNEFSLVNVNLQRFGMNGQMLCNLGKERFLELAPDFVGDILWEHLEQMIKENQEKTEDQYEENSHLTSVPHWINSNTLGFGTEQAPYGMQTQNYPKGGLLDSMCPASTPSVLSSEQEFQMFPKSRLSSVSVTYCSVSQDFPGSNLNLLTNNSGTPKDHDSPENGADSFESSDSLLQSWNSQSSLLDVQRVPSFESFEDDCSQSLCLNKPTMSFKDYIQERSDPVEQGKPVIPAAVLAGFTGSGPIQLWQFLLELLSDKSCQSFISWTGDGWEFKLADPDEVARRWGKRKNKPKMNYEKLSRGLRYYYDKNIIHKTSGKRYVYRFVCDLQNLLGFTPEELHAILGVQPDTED
The following applies: protein: recombinant; tags: N-terminal GST; dsDNA, one strand shown. An outline of the steps: as §1

For the next experiment, the target named is T9, SPDEF (Homo sapiens, UniProt O95238 1-335).
T9 sequence: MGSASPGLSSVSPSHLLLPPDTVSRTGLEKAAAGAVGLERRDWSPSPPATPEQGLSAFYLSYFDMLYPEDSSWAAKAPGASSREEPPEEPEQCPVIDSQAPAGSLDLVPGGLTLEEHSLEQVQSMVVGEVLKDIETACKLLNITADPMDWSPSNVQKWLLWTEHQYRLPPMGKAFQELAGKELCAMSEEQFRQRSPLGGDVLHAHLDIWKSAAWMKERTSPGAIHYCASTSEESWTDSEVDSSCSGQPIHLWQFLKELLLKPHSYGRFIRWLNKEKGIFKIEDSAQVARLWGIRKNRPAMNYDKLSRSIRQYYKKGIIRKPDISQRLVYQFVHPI
The following applies: protein: recombinant; tags: N-terminal GST; dsDNA, one strand shown. An outline of the steps: as §1

The next experiment deals with T10, ETV7 (Homo sapiens, UniProt Q9Y603 1-341).
T10 sequence: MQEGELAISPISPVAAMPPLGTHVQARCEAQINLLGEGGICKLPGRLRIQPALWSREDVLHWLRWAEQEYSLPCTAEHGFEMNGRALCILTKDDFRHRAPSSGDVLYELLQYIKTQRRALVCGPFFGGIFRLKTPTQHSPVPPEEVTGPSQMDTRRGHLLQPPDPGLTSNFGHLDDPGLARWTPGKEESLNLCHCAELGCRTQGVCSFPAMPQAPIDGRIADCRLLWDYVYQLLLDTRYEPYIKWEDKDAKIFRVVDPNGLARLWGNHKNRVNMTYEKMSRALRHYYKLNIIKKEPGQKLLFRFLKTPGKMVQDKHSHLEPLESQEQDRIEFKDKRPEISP
The following applies: protein: recombinant; tags: N-terminal GST; dsDNA, one strand shown. The procedure, abridged: as §1

Another experiment addresses T11, ELF5 (Homo sapiens, UniProt Q9UKW6-2 1-255).
T11 sequence: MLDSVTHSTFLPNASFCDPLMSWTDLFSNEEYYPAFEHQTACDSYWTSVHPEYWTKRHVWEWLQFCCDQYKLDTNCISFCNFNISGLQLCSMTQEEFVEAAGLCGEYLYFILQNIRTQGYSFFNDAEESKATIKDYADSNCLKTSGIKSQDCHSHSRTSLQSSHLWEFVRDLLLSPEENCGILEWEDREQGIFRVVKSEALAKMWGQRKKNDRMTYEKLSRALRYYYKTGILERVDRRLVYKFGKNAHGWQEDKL
The note with it: protein: recombinant; tags: N-terminal GST; dsDNA, one strand shown. The procedure, abridged:
as §1

A further experiment deals with T12, ETV3 (Homo sapiens, UniProt P41162-2 1-143).
T12 sequence: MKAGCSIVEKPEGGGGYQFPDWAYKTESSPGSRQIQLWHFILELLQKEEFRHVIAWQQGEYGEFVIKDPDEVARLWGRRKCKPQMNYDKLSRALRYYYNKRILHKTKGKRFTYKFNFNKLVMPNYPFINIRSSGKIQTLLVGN
The following applies: protein: recombinant; tags: N-terminal GST; dsDNA, one strand shown. The procedure, abridged: as §1

For another experiment, the target named is ETV6 (Homo sapiens, UniProt P41212 1-452). The note with it: protein: recombinant; tags: N-terminal GST; dsDNA, one strand shown. An outline of the steps: as §1
Chain of ETV6 (P41212 whole entry): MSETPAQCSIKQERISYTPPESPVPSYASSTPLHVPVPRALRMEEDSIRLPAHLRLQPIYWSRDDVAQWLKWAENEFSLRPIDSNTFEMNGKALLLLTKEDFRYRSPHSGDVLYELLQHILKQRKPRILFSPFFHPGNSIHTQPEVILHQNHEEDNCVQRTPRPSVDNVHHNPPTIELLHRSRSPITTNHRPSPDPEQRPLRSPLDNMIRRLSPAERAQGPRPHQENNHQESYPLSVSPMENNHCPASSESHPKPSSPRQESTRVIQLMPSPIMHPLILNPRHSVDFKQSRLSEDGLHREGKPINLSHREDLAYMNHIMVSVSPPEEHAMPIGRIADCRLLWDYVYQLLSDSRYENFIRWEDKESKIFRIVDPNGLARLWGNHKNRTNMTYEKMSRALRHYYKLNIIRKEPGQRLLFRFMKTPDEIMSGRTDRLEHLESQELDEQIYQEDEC

Chain of CRX (O43186 whole entry): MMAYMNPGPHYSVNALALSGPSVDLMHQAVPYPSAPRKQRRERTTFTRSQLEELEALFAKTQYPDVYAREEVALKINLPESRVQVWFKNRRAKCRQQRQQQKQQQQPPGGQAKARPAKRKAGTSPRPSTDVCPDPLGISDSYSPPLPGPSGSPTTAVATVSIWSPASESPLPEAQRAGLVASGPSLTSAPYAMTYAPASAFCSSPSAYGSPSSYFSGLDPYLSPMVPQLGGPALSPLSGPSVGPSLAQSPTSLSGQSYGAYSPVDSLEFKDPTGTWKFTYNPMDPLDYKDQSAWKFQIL
Chain of ELF4 (Q99607 whole entry): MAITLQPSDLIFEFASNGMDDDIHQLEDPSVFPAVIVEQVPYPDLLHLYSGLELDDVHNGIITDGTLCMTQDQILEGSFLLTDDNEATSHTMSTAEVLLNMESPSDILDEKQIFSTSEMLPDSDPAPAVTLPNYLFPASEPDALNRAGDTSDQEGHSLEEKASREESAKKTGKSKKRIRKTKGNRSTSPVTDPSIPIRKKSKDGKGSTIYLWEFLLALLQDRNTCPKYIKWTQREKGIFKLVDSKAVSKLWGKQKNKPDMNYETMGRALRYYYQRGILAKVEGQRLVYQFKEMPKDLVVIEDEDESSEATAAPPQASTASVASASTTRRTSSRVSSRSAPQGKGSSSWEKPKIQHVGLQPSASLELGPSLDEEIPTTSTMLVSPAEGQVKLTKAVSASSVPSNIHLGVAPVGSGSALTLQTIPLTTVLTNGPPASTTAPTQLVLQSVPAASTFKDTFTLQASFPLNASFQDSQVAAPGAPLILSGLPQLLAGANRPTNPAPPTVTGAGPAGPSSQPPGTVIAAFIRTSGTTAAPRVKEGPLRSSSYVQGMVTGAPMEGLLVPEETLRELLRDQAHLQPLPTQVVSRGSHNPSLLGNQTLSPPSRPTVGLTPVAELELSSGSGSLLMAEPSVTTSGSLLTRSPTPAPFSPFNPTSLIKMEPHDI
Chain of ETV1 (P50549 whole entry): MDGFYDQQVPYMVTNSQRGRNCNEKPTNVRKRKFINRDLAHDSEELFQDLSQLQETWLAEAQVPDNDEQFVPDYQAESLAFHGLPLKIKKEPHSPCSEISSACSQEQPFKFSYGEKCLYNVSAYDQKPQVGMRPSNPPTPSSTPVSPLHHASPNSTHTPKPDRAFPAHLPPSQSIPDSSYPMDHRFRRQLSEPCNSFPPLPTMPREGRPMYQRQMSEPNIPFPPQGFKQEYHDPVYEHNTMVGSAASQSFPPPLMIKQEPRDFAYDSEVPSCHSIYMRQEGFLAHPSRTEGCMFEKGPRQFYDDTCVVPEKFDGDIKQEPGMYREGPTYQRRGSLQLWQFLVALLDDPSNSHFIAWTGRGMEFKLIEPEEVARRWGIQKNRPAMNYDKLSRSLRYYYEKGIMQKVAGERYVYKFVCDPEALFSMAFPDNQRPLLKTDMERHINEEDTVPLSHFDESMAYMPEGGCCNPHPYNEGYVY
Chain of HSF1 (Q00613 whole entry): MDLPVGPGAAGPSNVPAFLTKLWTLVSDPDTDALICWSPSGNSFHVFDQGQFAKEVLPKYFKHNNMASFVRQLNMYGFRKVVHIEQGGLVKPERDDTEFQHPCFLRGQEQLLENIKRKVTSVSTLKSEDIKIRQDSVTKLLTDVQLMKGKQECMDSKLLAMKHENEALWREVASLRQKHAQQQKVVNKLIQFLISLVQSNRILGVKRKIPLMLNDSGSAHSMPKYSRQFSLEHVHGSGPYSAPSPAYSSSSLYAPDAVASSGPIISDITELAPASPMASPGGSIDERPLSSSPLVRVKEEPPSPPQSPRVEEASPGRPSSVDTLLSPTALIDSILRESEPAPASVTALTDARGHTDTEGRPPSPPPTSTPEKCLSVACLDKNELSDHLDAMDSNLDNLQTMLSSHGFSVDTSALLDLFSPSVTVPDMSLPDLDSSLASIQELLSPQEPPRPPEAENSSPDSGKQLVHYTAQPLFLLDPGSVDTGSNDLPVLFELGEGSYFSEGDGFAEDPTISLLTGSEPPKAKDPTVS
Chain of ETV5 (P41161 whole entry): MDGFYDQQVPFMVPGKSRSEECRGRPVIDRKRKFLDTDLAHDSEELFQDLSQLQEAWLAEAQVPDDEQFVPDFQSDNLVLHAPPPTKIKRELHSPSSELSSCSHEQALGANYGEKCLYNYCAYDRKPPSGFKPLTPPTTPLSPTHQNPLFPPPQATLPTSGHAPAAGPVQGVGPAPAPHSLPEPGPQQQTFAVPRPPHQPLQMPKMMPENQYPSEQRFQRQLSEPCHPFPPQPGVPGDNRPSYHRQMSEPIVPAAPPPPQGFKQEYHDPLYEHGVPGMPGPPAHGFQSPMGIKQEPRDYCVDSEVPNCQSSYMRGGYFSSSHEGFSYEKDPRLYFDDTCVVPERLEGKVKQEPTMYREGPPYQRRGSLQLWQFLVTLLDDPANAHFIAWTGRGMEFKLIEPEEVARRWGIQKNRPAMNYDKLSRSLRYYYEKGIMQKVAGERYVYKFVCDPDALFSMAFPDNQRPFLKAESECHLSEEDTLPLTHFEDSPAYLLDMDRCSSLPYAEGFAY

For the sequence GATTAC, the binding signal is 1.05 fold enrichment (6-mer frequency, TF over GST control) with FEV; 1.06 fold enrichment (6-mer frequency, TF over GST control) with ETV5; 2.08 fold enrichment (6-mer frequency, TF over GST control) with HSF1; 1.13 fold enrichment (6-mer frequency, TF over GST control) with SPIC; 1.08 fold enrichment (6-mer frequency, TF over GST control) with ELF4; 1.23 fold enrichment (6-mer frequency, TF over GST control) in the experiment with ELK4. Moreover, the binding signal with ETV2 is 1.1 fold enrichment (6-mer frequency, TF over GST control); with ELF3, 1.04 fold enrichment (6-mer frequency, TF over GST control); in the experiment with CRX, 3.27 fold enrichment (6-mer frequency, TF over GST control); in the experiment with ETV1 it was 1.1 fold enrichment (6-mer frequency, TF over GST control); in the experiment with ERF it was 1.13 fold enrichment (6-mer frequency, TF over GST control); with ETV3L, 1.07 fold enrichment (6-mer frequency, TF over GST control). For the same sequence, the binding signal with ETS2 is 1.1 fold enrichment (6-mer frequency, TF over GST control); with SPDEF, 1.13 fold enrichment (6-mer frequency, TF over GST control); in the experiment with ETV7 it was 1.08 fold enrichment (6-mer frequency, TF over GST control); with ELF5 it was 1.11 fold enrichment (6-mer frequency, TF over GST control); with ETV3 it was 1.07 fold enrichment (6-mer frequency, TF over GST control); with ETV6, 1.13 fold enrichment (6-mer frequency, TF over GST control).
